Results as given in PubChem BioAssay AID1159580 (chemical genetic matrix, 2015).
Among all 5,500 compounds or so, about 2,000 (36%) were called active. Roughly 18% stayed inconclusive and do not appear here. Cut-off read from the data, not from the text of the source: active = normalized growth mostly below about 0.91 (no sharp cut-off); inconclusive = no clear call, values can overlap the other calls; inactive = mostly above about 0.92. The list shows a part of the results.

Test: chemical genetic growth profiling, strain panel (AID 1159580);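 note: tested at 20 µM; growth read once vehicle control cultures reached saturation at 30 °C; 1 = growth at the plate median or of vehicle wells; lower values mean less growth of the strain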
Conditions: growth OD
[1] = S. cerevisiae deletion strains, locus YJR075W, strain HOC1, active compounds read low
[2] = S. cerevisiae deletion strains, locus YMR307W, strain GAS1, active compounds read low
[3] = S. cerevisiae deletion strains, locus YNL153C, strain GIM3, active compounds read low

Measured: normalized growth

CN1CCC(c2c[nH]c3ccc(O)cc23)CC1
inactive: S. cerevisiae deletion strains, locus YAL040C, strain CLN3, active compounds read low 0.986 | S. cerevisiae deletion strains, locus YCL061C, strain MRC1 (second series), active compounds read low 1.01 | S. cerevisiae deletion strains, locus YDR150W, strain NUM1, active compounds read low 1.01 | S. cerevisiae deletion strains, locus YDR363W, strain ESC2, active compounds read low 1 | S. cerevisiae deletion strains, locus YER002W, strain NOP16, active compounds read low 0.987 | [1] 1.01 | [2] 0.988 | [3] 0.948 | S. cerevisiae deletion strains, locus YNL175C, strain NOP13, active compounds read low 1.01 | S. cerevisiae deletion strains, locus YNL197C, strain WHI3, active compounds read low 0.999 | S. cerevisiae deletion strains, locus YNL224C, strain SQS1, active compounds read low 1.02 | S. cerevisiae deletion strains, locus YOR083W, strain WHI5 (second series), active compounds read low 1.04 | S. cerevisiae deletion strains, locus YPL055C, strain LGE1, active compounds read low 0.996

CSCCC(NC=O)C(=O)NC(C)C(=O)O (stereo not drawn)
inactive: S. cerevisiae deletion strains, locus YBR021W, strain FUR4, active compounds read low 0.982 | S. cerevisiae deletion strains, locus YBR229C, strain ROT2, active compounds read low 0.989 | S. cerevisiae deletion strains, locus YCL029C, strain bik1, active compounds read low 0.983 | S. cerevisiae deletion strains, locus YDL035C, strain GPR1, active compounds read low 1.01 | S. cerevisiae deletion strains, locus YDL074C, strain BRE1, active compounds read low 1.02 | S. cerevisiae deletion strains, locus YDL101C, strain DUN1, active compounds read low 0.998 | S. cerevisiae deletion strains, locus YDL134C, strain PPH21, active compounds read low 0.989 | S. cerevisiae deletion strains, locus YDL185W, strain tfp1, active compounds read low 0.977 | S. cerevisiae deletion strains, locus YDL192W, strain arf1, active compounds read low 0.972 | S. cerevisiae deletion strains, locus YDR101C, strain arx1, active compounds read low 0.983 | S. cerevisiae deletion strains, locus YDR162C, strain NBP2, active compounds read low 0.997 | S. cerevisiae deletion strains, locus YDR318W, strain mcm21, active compounds read low 0.988 | S. cerevisiae deletion strains, locus YDR388W, active compounds read low 0.985 | S. cerevisiae deletion strains, locus YDR502C, strain sam2, active compounds read low 0.992 | S. cerevisiae deletion strains, locus YEL061C, strain CIN8, active compounds read low 0.995 | S. cerevisiae deletion strains, locus YER110C, active compounds read low 0.976 | S. cerevisiae deletion strains, locus YER155C, strain BEM2, active compounds read low 0.993 | S. cerevisiae deletion strains, locus YER167W, strain BCK2, active compounds read low 0.988 | S. cerevisiae deletion strains, locus YGL078C, strain dbp3, active compounds read low 0.978 | S. cerevisiae deletion strains, locus YGL086W, strain mad1, active compounds read low 0.996 | S. cerevisiae deletion strains, locus YGL248W, strain PDE1, active compounds read low 1.01 | S. cerevisiae deletion strains, locus YGR078C, strain PAC10, active compounds read low 1.03 | S. cerevisiae deletion strains, locus YGR135W, strain pre9, active compounds read low 0.984 | S. cerevisiae deletion strains, locus YGR229C, strain SMI1, active compounds read low 0.995 | S. cerevisiae deletion strains, locus YGR252W, strain gcn5, active compounds read low 0.972 | S. cerevisiae deletion strains, locus YHR030C, strain SLT2, active compounds read low 0.989 | S. cerevisiae deletion strains, locus YHR079C, strain IRE1 (second series), active compounds read low 0.988 | S. cerevisiae deletion strains, locus YHR094C, strain hxt1, active compounds read low 0.978 | S. cerevisiae deletion strains, locus YHR129C, strain ARP1, active compounds read low 0.996 | S. cerevisiae deletion strains, locus YHR200W, strain rpn10, active compounds read low 0.987 | S. cerevisiae deletion strains, locus YIL066C, strain RNR3, active compounds read low 1 | S. cerevisiae deletion strains, locus YIL073C, strain SPO22, active compounds read low 0.943 | S. cerevisiae deletion strains, locus YIL125W, strain kgd1, active compounds read low 0.987 | S. cerevisiae deletion strains, locus YIR030C, strain dcg1, active compounds read low 0.983 | S. cerevisiae deletion strains, locus YJL095W, strain BCK1, active compounds read low 1.04 | S. cerevisiae deletion strains, locus YJL134W, strain LCB3, active compounds read low 0.991 | S. cerevisiae deletion strains, locus YJL168C, strain set2, active compounds read low 0.985 | S. cerevisiae deletion strains, locus YJL187C, strain SWE1 (second series), active compounds read low 1.01 | S. cerevisiae deletion strains, locus YJR043C, strain POL32, active compounds read low 1.02 | [1] 1.01 | S. cerevisiae deletion strains, locus YKL009W, strain mrt4, active compounds read low 0.974 | S. cerevisiae deletion strains, locus YKL068W, active compounds read low 0.986 | S. cerevisiae deletion strains, locus YKL085W, strain MDH1 (second series), active compounds read low 1.01 | S. cerevisiae deletion strains, locus YKL085W, strain MDH1, active compounds read low 1.01 | S. cerevisiae deletion strains, locus YKL190W, strain CNB1, active compounds read low 1 | S. cerevisiae deletion strains, locus YKR001C, strain vps1, active compounds read low 0.988 | S. cerevisiae deletion strains, locus YLR039C, strain RIC1, active compounds read low 1.01 | S. cerevisiae deletion strains, locus YLR058C, strain SHM2, active compounds read low 0.996 | S. cerevisiae deletion strains, locus YLR102C, strain apc9, active compounds read low 0.98 | S. cerevisiae deletion strains, locus YLR262C, strain YPT6, active compounds read low 1.04 | S. cerevisiae deletion strains, locus YLR268W, strain sec22, active compounds read low 0.987 | S. cerevisiae deletion strains, locus YLR330W, strain CHS5, active compounds read low 0.99 | S. cerevisiae deletion strains, locus YLR342W, strain FKS1 (second series), active compounds read low 0.987 | S. cerevisiae deletion strains, locus YLR371W, strain rom2, active compounds read low 0.972 | S. cerevisiae deletion strains, locus YLR418C, strain cdc73, active compounds read low 0.994 | S. cerevisiae deletion strains, locus YML016C, strain PPZ1, active compounds read low 0.993 | S. cerevisiae deletion strains, locus YML032C, strain rad52, active compounds read low 0.987 | S. cerevisiae deletion strains, locus YML124C, strain tub3, active compounds read low 0.981 | S. cerevisiae deletion strains, locus YMR078C, strain ctf18, active compounds read low 0.984 | S. cerevisiae deletion strains, locus YMR223W, strain ubp8, active compounds read low 0.986 | S. cerevisiae deletion strains, locus YMR263W, strain SAP30, active compounds read low 1.01 | [2] 0.872 | S. cerevisiae deletion strains, locus YNL067W, strain RPL9B, active compounds read low 1.03 | [3] 1.04 | S. cerevisiae deletion strains, locus YNL233W, strain BNI4, active compounds read low 1.01 | S. cerevisiae deletion strains, locus YNL250W, strain rad50, active compounds read low 0.983 | S. cerevisiae deletion strains, locus YNL271C, strain bni1, active compounds read low 0.968 | S. cerevisiae deletion strains, locus YNL298W, strain CLA4, active compounds read low 0.99 | S. cerevisiae deletion strains, locus YNL307C, strain MCK1, active compounds read low 0.989 | S. cerevisiae deletion strains, locus YNR052C, strain pop2, active compounds read low 0.983 | S. cerevisiae deletion strains, locus YOL006C, strain TOP1, active compounds read low 1.05 | S. cerevisiae deletion strains, locus YOL012C, strain htz1 1.02 | S. cerevisiae deletion strains, locus YOL147C, strain pex11, active compounds read low 0.983 | S. cerevisiae deletion strains, locus YOR061W, strain CKA2, active compounds read low 0.993 | S. cerevisiae deletion strains, locus YOR069W, strain VPS5, active compounds read low 0.983 | S. cerevisiae deletion strains, locus YOR136W, strain idh2, active compounds read low 0.995 | S. cerevisiae deletion strains, locus YOR144C, strain elg1, active compounds read low 0.984 | S. cerevisiae deletion strains, locus YOR184W, strain ser1, active compounds read low 0.995 | S. cerevisiae deletion strains, locus YOR316C, strain cot1, active compounds read low 0.972 | S. cerevisiae deletion strains, locus YPR119W, strain clb2, active compounds read low 0.991 | S. cerevisiae deletion strains, locus YPR141C, strain kar3, active compounds read low 0.978 | S. cerevisiae deletion strains, locus YPR163C, strain tif3, active compounds read low 0.988 | S. cerevisiae deletion strains, locus YPR167C, strain met16, active compounds read low 0.978 | S. cerevisiae deletion strains, strain wtn01, active compounds read low 0.992 | S. cerevisiae strains, strain wild type, active compounds read low 0.996
